Where a name gives a salt, the structure may show the parent alone.
system: Saccharomyces cerevisiae; assay: fraction of cells in G1 phase (DNA content, flow cytometry); higher = more cells with unreplicated DNA (G1 delay); conditions: temperature: 30 C; YPD; JTY2953 pdr5 snq2 (sensitized); drug added to: cultures diluted from stationary phase; 6-7 h
Procedure, shortened: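 S. cerevisiae in YPD at 30°C was dosed with library drugs, using a final 20 µg/ml for sensitized JTY2953 diluted 1∶200 from overnight and fixed at 6–7 h, or dosing dividing JTY2953 (fixed at 6 h) and BY4741 (fixed at 4.33 h). Ethanol-fixed, SYTOX Green-stained cells were read by flow cytometry (10,000 events). The G1 fraction is taken as the Dean-Jett-Fox G1 peak area divided by the G1 and G2/M areas combined.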

SMILES	fraction of cells in G1 phase
N=c1nc(N2CCCCC2)cc(N)n1O [Minoxidil] (95.5782 µM)	0.522
CNC(=C[N+](=O)[O-])NCCSCc1ccc(CN(C)C)o1 [Ranitidine HCl] (63.6114 µM)	0.501
CN(C(=O)CCCOc1ccc2[nH]c(=O)ccc2c1)C1CCCCC1 [Cilostamide] (58.4041 µM)	0.499
CNCCC(Oc1ccccc1OC)c1ccccc1 (configuration not stated) [Nisoxetine HCl] (73.7022 µM)	0.511
CN1CCC(=C2c3ccccc3CC(=O)c3sccc32)CC1 [Ketotifen fumarate] (64.6343 µM)	0.496
CN(C/C=C/C#CC(C)(C)C)Cc1cccc2ccccc12 [Terbinafine HCl] (68.6247 µM)	0.5
N[C@@H](Cc1ccc(O)c(O)c1)C(=O)O [Levodopa] (101.424 µM)	0.487
CCCCC[C@H](O)/C=C/[C@@H]1[C@@H](C/C=C\CCCC(=O)O)[C@@H](O)C[C@H]1O [Dinoprost] (56.4189 µM)	0.523
CC(C)OC(=O)CCC/C=C\C[C@@H]1[C@@H](CC[C@@H](O)CCc2ccccc2)[C@H](O)C[C@@H]1O [Latanoprost] (46.2315 µM)	0.528
CC(=O)Oc1ccccc1C(=O)O [Acetylsalicylic acid] (111.011 µM)	0.49
CC12CC3CC(C)(C1)CC(N)(C3)C2 [Memantine HCl] (111.54 µM)	0.532
CN[C@@H]1[C@H](O)[C@H](NC)[C@H]2O[C@@]3(O)C(=O)C[C@@H](C)O[C@H]3O[C@@H]2[C@H]1O [Spectinomycin] (60.1763 µM)	0.485

Reference: the supplement of paper PMC3342239
